Among the data in PubChem BioAssay are composite z-score and z-score values, retold here.

Activity calls are given as the source filed them.

A short description of assay [1]: binders of probe aFSTL3 on microarray, primary screen, stem cell growth factor project, biochemical, small-molecule microarray, fluorescence 635/667 (AID 1064).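 Note: measures binding of the biotinylated anti-FSTL3 antibody to printed compounds.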 Conditions: higher = more signal.
The nature of assay [2]: binders from COS7 lysate, DM2A8 probe, primary screen, torsin A project, cell lysate, small-molecule microarray, fluorescence 635/667 (AID 1065). The note with it: higher = more signal, COS7 lysate expressing mutant human TOR1A.
Assay [3] can be described thus: binders of probe aFGF2 on microarray, primary screen, stem cell growth factor project, biochemical, small-molecule microarray, fluorescence 635/667 (AID 1067).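 Note: measures binding of biotinylated aFGF2 protein to printed compounds on slides; z-score merges feature fluorescence and signal-to-noise across triplicate slides.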 Conditions: higher = more signal.
A short description of assay [4]: binders of probe aFGF10 on microarray, primary screen, stem cell growth factor project, biochemical, small-molecule microarray, fluorescence 635/667 (AID 1071).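 Note: score merges 667 nm spot intensity and signal to noise from triplicate slides.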 The note with it: higher = more signal.
Assay [5] addresses Neurogenic locus notch homolog protein 2 (Homo sapiens) (UniProt Q04721). The assay can be described thus: Notch2 binders on small-molecule microarrays, primary screen, biochemical, small-molecule microarray, 635 nm fluorescence, stem cell growth factors (AID 1073). The note with it: Notch2 binding, higher = more signal.
The target in assay [6] is Pro-neuregulin-1, membrane-bound isoform (Homo sapiens) (UniProt Q02297). The assay can be described thus: NRG1 binders on small-molecule microarrays, primary screen, psychiatric disease protein project, biochemical, small-molecule microarray, fluorescence 635/667 (AID 1075).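 Note: score combines 667 nm spot fluorescence with signal to noise.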 Conditions: NRG1 binding, 635 nm fluorescence, higher = more signal.
Pro-neuregulin-1, membrane-bound isoform (Homo sapiens), sequence (Q02297 whole entry, looked up, the tested form may be a part, canonical isoform): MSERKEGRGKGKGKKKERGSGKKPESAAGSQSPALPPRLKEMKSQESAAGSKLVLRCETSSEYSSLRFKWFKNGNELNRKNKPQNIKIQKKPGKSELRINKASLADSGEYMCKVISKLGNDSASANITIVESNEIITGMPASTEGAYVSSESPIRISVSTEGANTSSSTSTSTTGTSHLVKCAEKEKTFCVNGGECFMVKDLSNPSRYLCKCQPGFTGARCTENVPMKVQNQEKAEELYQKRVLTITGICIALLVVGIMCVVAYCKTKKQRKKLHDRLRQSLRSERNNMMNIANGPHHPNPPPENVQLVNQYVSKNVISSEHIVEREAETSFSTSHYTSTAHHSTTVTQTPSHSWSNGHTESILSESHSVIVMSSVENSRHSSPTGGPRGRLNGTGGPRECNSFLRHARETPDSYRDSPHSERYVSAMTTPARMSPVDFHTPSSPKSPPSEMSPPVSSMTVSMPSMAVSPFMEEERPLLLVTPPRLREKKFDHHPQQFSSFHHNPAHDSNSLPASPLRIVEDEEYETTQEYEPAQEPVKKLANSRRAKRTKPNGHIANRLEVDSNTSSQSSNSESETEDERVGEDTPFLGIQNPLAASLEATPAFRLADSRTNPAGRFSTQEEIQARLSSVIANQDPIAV
The test system of assay [7] is Neuregulin-1 EGF-like domain. The assay can be described thus: binders of neuregulin-1 EGF-like domain, primary screen, biochemical, small-molecule microarray, 635 nm fluorescence (AID 1081).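 Note: binding of the protein to compounds printed on small-molecule microarray slides.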 The note with it: small-molecule microarray binding, higher = more signal.
Assay [8] can be described thus: FRG1 promoter luciferase signal modulators, primary screen, FRG1 inhibition for FSHD, cell-based, C2C12 myotubes, firefly/Renilla luciferase, luminescence (AID 1084). Conditions: higher = more signal, called active from +8 up or from −8 down.
The nature of assay [9]: binders of probe aFST on microarray, primary screen, stem cell growth factor project, biochemical, small-molecule microarray, fluorescence 635/667 (AID 1086).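 Note: score merges 667 nm fluorescence with signal-to-noise of each printed compound spot.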 The note with it: higher = more signal.
Assay [10] can be described thus: binders of probe aHhip on microarray, primary screen, stem cell growth factor project, biochemical, small-molecule microarray, fluorescence 635/667 (AID 1087).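 Note: score merges spot fluorescence at 667nm with spot signal to noise ratio.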 The note with it: higher = more signal.

Neurogenic locus notch homolog protein 2 (Homo sapiens), sequence (Q04721 whole entry, looked up, canonical isoform): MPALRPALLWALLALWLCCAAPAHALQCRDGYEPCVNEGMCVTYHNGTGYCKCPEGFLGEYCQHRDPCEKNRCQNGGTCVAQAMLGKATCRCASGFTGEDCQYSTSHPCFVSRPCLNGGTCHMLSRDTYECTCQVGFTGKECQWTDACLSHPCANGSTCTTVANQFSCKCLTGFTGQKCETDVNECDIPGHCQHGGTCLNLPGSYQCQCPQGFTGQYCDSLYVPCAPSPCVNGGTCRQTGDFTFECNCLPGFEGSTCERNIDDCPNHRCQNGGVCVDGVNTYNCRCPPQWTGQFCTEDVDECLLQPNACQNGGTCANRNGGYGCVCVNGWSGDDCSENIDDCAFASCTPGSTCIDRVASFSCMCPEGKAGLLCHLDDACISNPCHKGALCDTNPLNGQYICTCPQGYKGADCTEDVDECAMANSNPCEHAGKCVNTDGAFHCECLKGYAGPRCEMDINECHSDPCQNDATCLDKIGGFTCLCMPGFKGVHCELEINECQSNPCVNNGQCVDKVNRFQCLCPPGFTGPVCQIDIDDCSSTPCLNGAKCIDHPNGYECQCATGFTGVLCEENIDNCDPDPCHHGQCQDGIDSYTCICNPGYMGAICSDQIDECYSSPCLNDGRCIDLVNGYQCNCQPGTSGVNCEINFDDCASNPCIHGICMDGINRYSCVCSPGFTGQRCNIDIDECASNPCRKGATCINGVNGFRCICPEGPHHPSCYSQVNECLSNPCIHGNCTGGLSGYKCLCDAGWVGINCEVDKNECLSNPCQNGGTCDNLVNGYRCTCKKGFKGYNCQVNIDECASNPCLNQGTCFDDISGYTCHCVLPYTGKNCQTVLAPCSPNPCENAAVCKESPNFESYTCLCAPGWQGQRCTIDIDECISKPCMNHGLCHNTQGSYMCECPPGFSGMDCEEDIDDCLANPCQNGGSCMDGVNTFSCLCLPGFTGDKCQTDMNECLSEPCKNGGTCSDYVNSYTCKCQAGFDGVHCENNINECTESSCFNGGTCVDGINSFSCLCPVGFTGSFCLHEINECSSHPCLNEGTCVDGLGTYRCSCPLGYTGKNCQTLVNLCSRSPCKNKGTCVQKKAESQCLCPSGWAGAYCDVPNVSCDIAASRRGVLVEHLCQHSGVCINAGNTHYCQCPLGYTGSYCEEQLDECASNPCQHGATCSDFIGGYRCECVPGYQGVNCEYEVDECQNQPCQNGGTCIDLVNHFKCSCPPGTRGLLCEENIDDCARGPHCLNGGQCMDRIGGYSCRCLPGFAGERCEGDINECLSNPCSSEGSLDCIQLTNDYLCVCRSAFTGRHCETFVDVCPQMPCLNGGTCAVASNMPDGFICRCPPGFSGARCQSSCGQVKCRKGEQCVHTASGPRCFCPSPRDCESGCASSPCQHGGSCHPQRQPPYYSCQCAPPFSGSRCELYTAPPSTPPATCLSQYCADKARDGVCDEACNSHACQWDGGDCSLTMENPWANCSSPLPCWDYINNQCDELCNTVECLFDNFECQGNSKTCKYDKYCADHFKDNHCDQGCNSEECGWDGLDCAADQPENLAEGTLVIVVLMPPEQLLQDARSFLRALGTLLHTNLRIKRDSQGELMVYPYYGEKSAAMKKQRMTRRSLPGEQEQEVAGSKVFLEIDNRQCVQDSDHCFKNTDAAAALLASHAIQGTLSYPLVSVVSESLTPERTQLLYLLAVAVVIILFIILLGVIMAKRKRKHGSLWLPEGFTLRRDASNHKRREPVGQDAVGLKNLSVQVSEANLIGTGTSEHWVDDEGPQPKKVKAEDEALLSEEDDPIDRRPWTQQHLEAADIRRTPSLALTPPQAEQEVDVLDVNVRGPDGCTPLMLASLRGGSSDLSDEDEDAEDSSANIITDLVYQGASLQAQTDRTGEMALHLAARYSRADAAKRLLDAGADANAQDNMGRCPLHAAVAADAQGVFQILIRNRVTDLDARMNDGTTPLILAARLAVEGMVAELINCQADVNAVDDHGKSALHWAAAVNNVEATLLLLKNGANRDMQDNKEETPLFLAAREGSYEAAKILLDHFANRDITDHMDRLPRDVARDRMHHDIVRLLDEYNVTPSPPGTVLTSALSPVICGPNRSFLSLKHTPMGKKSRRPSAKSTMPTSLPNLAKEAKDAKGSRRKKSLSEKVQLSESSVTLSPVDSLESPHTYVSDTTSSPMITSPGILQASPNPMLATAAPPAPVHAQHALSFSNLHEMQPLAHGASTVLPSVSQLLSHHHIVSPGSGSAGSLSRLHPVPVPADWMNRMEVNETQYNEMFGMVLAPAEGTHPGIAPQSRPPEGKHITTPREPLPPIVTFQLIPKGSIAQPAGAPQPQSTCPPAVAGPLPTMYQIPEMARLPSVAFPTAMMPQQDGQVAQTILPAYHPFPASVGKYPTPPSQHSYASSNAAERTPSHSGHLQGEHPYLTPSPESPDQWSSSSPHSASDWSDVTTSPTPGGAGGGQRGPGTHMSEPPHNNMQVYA

As for `COc1ccc([Si](C)(C)[C@@H]2[C@@H](CCn3cc([C@H](O)c4ccccc4)nn3)O[C@]3(C(=O)N(C)c4ccccc43)[C@H]2C)cc1`, the composite z-score in [1] is -0.266; in assay [2] it was 0.356; in assay [3] it was -0.0468; in [4], 0.181; in assay [5] it was 0.0572; in assay [6], 0.0939. The composite z-score is 0.448 in [7], -0.108 in assay [9] and -0.391 in assay [10]. Besides, the z-score in assay [8] is -1.31 (inactive).
In the case of `C=C[C@H](C)[C@H](O)c1ccc(OCCO)cc1`, the composite z-score was 0.254 in assay [1]; -0.716 in [2]; -0.243 in assay [3]; -1.14 in assay [4]; -2.21 in assay [5]; -0.758 in assay [6]. Moreover, the composite z-score in assay [7] is -0.694; in [9], -0.91; in assay [10] it was -0.204. Also, in assay [8], the z-score was 5.78 (inactive).
On to `C=CCCN(CC#C[C@H]1Oc2ccccc2S(=O)(=O)N2CCC[C@@H]12)S(=O)(=O)c1ccc(C)cc1`, for which the composite z-score in [1] was -0.141; in [2], -0.0385; in [3], -0.0717; in assay [4], 0.61; in assay [5], -0.271; in assay [6] it was 0.353. The composite z-score in assay [7] worked out at 0.476; in [9] it was 0.0279; in assay [10] it was 0.0373. In addition, the z-score in assay [8] is -4.31 (inactive).
Regarding `C=CCN1Cc2ccccc2C[C@]2(N=C(c3ccc(OCCCO)cc3)O[C@@H]2c2ccccc2)C1=O`, the composite z-score in assay [1] is 0.211; in assay [2], 0.363; in [3], -0.0883; in [4] it was -0.147; in [5], 0.977; in assay [6] it was 0.414. For the same compound, the results for the composite z-score in assay [7], in [9] and in assay [10] were 1.35, 0.607 and 0.0722, respectively. Further, in [8], the z-score is -3.57 (inactive).
Regarding `COc1cc(NN2C(C(O)c3ccccc3)C=CC3C(=O)N(c4ccccc4)C(=O)C32)cc(OC)c1OC` (stereo not given), the composite z-score in assay [1] is -0.0824; in assay [2], 0.215; in assay [3] it was 0.135; in [4], 1.13; in [5], 1.56; in assay [6], 1.87. Further, the composite z-score in [7] was 1.38; in assay [9] it was 1.08; in assay [10], -0.194. Further, the z-score in assay [8] was 0.556 (inactive).
With `C=CCOC(=O)[C@@H]1[C@H]2C(=O)O[C@H](c3ccccc3)[C@H](c3ccccc3)N2[C@H](c2ccc(OCCOC(=O)[C@H]3C[C@H]4C(=O)N[C@@H](Cc5ccccc5)C(=O)N4[C@H]3c3ccc(O)cc3)cc2)[C@@]12C(=O)Nc1ccc(I)cc12`, the composite z-score in assay [1] was -0.248; in [2], 1.33; in assay [3], -0.0939; in assay [4], 0.459; in assay [5], 1.11; in [6] it was 0.846. In addition, the composite z-score in [7] was 1.3; in assay [9] it was 0.248; in assay [10], -0.0994. In addition, the z-score in assay [8] is 1.16 (inactive).
For the compound `COc1cc2c(cc1O)C(c1ccc(CN3CCCC3)cc1)N(Cc1sc3ccccc3c1Cl)CC2` (stereo not given), the composite z-score was 0.719 in assay [1]; -0.002 in assay [2]; -0.0687 in assay [3]; 0.156 in assay [4]; 0.805 in assay [5]; 0.072 in assay [6]. Also, the composite z-score in assay [7] is 1.17; in [9], 1.38; in [10], -0.214. For the same compound, in assay [8], the z-score was 0.0314 (inactive).
As for `CCCC[C@H]1C[C@@H]1[C@@H]1N(P(=O)(c2ccccc2)c2ccccc2)[C@](CO)(c2ccccc2)CC12CC2`, the composite z-score was 0.488 in [1]; -0.363 in [2]; 0.0231 in assay [3]; 0.106 in assay [4]; 1.44 in [5]; 0.936 in assay [6]. In addition, the composite z-score in [7] came out at 1.05; in assay [9] it was 1.03; in [10], 0.235. Besides, the z-score in [8] is 0.273 (inactive).
As for `C=C(COC)/C(=C/C[C@H](OC(C)=O)c1ccccc1OCCO)c1cnc2ccccc2c1`, the composite z-score in [1] is -0.419; in assay [2], -0.288; in [3], -0.0366; in assay [4], 1.08; in assay [5], 1.33; in [6], 1.19. The composite z-score in assay [7] worked out at 1.13; in assay [9], 0.101; in [10] it was 0.142. Moreover, the z-score in assay [8] is -0.267 (inactive).
`COc1ccc(C#Cc2ccc3c(c2)[C@]2(C(=O)N3)[C@H](C(=O)N3CCc4cc(OC)c(OC)cc4C3)[C@H]3C(=O)O[C@H](c4ccccc4)[C@H](c4ccccc4)N3[C@@H]2c2ccc(OCCO)cc2)cc1`: the composite z-score in assay [1] is -0.304; in assay [2], 0.487; in assay [3], 0.0019; in assay [4] it was 0.817; in assay [5], 1.32; in assay [6], 0.213. In addition, the composite z-score was found to be 1.2 in assay [7], 0.35 in assay [9] and 0.314 in assay [10]. Further, the z-score in assay [8] is 0.239 (inactive).
Take `C#C[C@H](O[Si](C#CCCCCCC)(C(C)C)C(C)C)c1ccccc1`: the composite z-score in assay [1] is -0.441; in [2] it was -0.0593; in assay [3], -0.0994; in [4], 0.323; in [5] it was -0.55; in [6] it was -0.204. The composite z-score in [7] is 0.0885; in assay [9], -0.748; in assay [10] it was -0.217. Further, in assay [8], the z-score is 0.0077 (inactive).
As for `Cc1ccc(S[C@]2(C(=O)NCC(F)(F)F)CC(=O)N(C3Cc4ccccc4C3)[C@@H]2c2ccc(CO)cc2I)cc1`, the composite z-score is 1.27 in assay [1]; 0.0708 in assay [2]; -0.11 in assay [3]; -0.433 in [4]; -0.929 in [5]; 0.569 in [6]. Also, the composite z-score in [7] is 0.455; in [9], -0.265; in [10] it was 0.0024. In assay [8], the z-score was -0.92 (inactive).
Regarding `[N-]=[N+]=NCc1ccccc1C[C@@]1(C(=O)NCc2ccccc2)N=C(c2ccc(OCCCO)cc2)O[C@@H]1c1ccccc1CN=[N+]=[N-]`, the composite z-score stood at 0.705 in assay [1]; 0.425 in assay [2]; 0.107 in assay [3]; 0.809 in assay [4]; 0.933 in assay [5]; 0.926 in assay [6]. Further, the composite z-score in [7] stood at 1.05; in [9] it was 0.803; in assay [10], 0.553. Further, the z-score in assay [8] was -1.95 (inactive).
Regarding `O=C1C2C=CC(C(O)c3cccc4ccccc34)N(n3cnnc3)C2C(=O)N1Cc1ccccc1` (stereo not given), the composite z-score turned out to be 1.45 in assay [1]; 0.0748 in [2]; 0.737 in assay [3]; 0.774 in [4]; 0.309 in [5]; 0.704 in assay [6]. Further, the values for the composite z-score in [7], in assay [9] and in assay [10] were 0.821, 1.8 and 0.506, respectively. In assay [8], the z-score is -0.259 (inactive).
